# Source: paper PMC7862700, “An all-to-all approach to the identification of sequence-specific readers for epigenetic DNA modifications on cytosine”
# Key:
# Experiment in all cases: DAPPL (digital affinity profiling via proximity ligation, sequencing); 10 mM Tris-HCl pH 7.5, 50 mM NaCl, 1 mM DTT, 4% glycerol, room temperature, 30 min; GST-TFs on glutathione beads, 16-mer random dsDNA library, 0.1% formaldehyde crosslink after washing; high values mean tight binding
# FEV = target: T1, FEV (Homo sapiens, UniProt Q99581 1-238); conditions: protein: recombinant; tags: N-terminal GST; dsDNA, one strand shown
# T1 sequence: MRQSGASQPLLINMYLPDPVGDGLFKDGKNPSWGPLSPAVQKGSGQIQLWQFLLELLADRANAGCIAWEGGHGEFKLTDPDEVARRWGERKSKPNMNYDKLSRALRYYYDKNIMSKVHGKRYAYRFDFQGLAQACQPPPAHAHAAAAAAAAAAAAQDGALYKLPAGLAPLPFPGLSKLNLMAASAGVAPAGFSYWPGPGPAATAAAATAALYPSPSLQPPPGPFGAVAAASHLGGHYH
# Procedure, shortened: (§1)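 Binding signal is each hexamer's read frequency for a factor divided by its frequency in the tag-only sample. The factors were GST-fused human transcription factors from yeast, captured on glutathione beads, DNA-barcoded and pooled with that sample. Pools were incubated with 200 nmole of a random double-stranded 16-mer DNA library in Tris/NaCl/DTT/glycerol buffer at room temperature for 30 min, then washed, crosslinked with 0.1% formaldehyde, proximity-ligated with BsaI/T4 ligase (1 h, 37 °C), PCR-amplified and sequenced on an Illumina NextSeq500.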
# ETV5 = ETV5 (Homo sapiens, UniProt P41161 1-510); conditions: protein: recombinant; tags: N-terminal GST; dsDNA, one strand shown
# Procedure, shortened: as §1
# HSF1 = HSF1 (Homo sapiens, UniProt Q00613 1-529); conditions: protein: recombinant; tags: N-terminal GST; chain copies: 3; dsDNA, one strand shown
# Procedure, shortened: as §1
# ELF4 = ELF4 (Homo sapiens, UniProt Q99607 1-663); conditions: protein: recombinant; tags: N-terminal GST; dsDNA, one strand shown
# Procedure, shortened: as §1
# ELK4 = target: T2, ELK4 (Homo sapiens, UniProt P28324-2 1-405); conditions: protein: recombinant; tags: N-terminal GST; dsDNA, one strand shown
# T2 sequence: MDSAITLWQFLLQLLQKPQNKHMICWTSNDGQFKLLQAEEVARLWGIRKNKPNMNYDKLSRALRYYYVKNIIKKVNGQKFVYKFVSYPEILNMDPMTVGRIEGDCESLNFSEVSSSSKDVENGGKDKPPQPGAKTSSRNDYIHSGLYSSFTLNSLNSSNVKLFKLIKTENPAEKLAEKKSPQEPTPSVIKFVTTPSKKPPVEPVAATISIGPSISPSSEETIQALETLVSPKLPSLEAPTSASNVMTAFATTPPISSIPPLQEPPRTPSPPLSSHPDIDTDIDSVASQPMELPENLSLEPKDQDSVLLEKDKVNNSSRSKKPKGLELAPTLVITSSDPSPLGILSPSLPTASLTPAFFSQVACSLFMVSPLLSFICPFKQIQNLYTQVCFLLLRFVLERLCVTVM
# Procedure, shortened: as §1
# ETV2 = target: T3, ETV2 (Homo sapiens, UniProt O00321 1-342); conditions: protein: recombinant; tags: N-terminal GST; dsDNA, one strand shown
# T3 sequence: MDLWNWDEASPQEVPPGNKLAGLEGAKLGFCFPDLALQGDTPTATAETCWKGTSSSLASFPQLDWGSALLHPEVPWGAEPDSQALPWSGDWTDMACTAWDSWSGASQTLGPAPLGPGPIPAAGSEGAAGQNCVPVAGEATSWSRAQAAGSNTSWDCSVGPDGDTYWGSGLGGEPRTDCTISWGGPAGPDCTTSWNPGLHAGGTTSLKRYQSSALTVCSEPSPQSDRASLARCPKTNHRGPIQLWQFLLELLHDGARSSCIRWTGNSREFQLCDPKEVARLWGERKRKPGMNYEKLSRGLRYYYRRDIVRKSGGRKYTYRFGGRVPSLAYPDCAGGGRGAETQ
# Procedure, shortened: as §1
# ELF3 = target: T4, ELF3 (Homo sapiens, UniProt P78545 1-371); conditions: protein: recombinant; tags: N-terminal GST; dsDNA, one strand shown
# T4 sequence: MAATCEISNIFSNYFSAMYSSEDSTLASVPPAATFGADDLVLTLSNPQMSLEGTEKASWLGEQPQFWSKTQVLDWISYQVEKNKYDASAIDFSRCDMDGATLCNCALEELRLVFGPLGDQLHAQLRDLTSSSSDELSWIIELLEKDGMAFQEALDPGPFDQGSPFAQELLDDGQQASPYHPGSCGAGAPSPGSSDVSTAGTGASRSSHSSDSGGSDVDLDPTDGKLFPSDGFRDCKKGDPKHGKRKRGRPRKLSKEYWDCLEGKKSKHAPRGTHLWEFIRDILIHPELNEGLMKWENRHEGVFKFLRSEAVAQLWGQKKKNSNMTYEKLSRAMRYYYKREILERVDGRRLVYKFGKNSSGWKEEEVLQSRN
# Procedure, shortened: as §1
# CRX = CRX (Homo sapiens, UniProt O43186 1-299); conditions: protein: recombinant; tags: N-terminal GST; dsDNA, one strand shown
# Procedure, shortened: as §1
# ETV1 = ETV1 (Homo sapiens, UniProt P50549 1-477); conditions: protein: recombinant; tags: N-terminal GST; dsDNA, one strand shown
# Procedure, shortened: as §1
# ERF = target: T5, ERF (Homo sapiens, UniProt P50548 1-548); conditions: protein: recombinant; tags: N-terminal GST; dsDNA, one strand shown
# T5 sequence: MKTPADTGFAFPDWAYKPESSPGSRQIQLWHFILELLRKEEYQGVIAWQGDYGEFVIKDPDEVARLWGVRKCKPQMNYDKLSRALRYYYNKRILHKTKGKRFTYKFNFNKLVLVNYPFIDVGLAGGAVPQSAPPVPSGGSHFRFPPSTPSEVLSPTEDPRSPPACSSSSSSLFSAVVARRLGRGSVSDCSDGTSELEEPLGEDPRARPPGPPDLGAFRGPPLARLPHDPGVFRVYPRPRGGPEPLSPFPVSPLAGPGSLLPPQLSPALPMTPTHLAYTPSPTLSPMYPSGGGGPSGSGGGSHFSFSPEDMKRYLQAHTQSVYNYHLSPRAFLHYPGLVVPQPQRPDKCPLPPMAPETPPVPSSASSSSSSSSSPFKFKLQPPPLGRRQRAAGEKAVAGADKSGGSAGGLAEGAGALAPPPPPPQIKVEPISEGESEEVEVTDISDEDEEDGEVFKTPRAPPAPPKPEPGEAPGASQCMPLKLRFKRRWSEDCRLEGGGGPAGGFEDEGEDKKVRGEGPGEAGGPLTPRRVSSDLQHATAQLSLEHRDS
# Procedure, shortened: as §1
# ETV3L = target: T6, ETV3L (Homo sapiens, UniProt Q6ZN32 1-361); conditions: protein: recombinant; tags: N-terminal GST; dsDNA, one strand shown
# T6 sequence: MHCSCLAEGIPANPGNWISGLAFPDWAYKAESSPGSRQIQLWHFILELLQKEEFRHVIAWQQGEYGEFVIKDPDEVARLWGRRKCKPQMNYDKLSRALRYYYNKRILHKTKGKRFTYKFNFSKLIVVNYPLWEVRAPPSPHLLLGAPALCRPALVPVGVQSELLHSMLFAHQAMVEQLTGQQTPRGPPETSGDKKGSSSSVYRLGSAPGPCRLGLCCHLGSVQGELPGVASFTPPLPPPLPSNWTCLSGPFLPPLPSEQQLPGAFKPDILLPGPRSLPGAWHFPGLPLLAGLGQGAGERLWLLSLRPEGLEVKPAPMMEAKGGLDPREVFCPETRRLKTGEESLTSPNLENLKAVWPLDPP
# Procedure, shortened: as §1
# ETS2 = target: T7, ETS2 (Homo sapiens, UniProt P15036 1-469); conditions: protein: recombinant; tags: N-terminal GST; dsDNA, one strand shown
# T7 sequence: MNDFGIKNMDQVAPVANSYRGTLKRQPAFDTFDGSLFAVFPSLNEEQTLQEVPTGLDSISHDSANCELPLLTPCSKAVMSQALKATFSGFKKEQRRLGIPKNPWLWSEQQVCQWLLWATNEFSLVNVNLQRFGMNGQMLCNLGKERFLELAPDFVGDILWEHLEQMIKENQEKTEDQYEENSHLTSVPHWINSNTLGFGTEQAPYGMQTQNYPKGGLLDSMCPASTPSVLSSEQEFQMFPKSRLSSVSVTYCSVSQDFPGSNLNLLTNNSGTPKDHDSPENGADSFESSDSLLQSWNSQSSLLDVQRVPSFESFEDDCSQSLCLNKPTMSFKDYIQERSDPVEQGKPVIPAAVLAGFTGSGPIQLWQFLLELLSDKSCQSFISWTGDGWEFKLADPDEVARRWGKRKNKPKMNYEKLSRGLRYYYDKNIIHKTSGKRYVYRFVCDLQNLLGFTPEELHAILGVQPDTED
# Procedure, shortened: as §1
# SPDEF = target: T8, SPDEF (Homo sapiens, UniProt O95238 1-335); conditions: protein: recombinant; tags: N-terminal GST; dsDNA, one strand shown
# T8 sequence: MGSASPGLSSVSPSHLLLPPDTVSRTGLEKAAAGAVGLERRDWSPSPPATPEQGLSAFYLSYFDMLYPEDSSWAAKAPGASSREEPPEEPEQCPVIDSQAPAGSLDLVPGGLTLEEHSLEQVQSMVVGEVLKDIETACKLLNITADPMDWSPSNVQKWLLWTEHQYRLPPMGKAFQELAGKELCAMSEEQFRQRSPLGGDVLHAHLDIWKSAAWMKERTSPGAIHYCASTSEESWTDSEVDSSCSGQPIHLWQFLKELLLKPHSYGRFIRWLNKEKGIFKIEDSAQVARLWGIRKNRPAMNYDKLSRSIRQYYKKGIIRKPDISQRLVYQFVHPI
# Procedure, shortened: as §1
# ETV7 = target: T9, ETV7 (Homo sapiens, UniProt Q9Y603 1-341); conditions: protein: recombinant; tags: N-terminal GST; dsDNA, one strand shown
# T9 sequence: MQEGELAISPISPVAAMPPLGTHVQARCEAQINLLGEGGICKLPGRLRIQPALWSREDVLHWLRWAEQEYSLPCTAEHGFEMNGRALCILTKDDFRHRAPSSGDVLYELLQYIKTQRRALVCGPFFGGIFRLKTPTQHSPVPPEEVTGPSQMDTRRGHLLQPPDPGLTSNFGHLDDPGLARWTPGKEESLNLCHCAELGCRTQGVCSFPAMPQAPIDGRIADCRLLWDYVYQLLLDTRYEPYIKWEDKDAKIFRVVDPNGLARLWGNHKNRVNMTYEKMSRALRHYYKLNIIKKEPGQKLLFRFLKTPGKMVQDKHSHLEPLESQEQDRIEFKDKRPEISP
# Procedure, shortened: as §1
# ELF5 = target: T10, ELF5 (Homo sapiens, UniProt Q9UKW6-2 1-255); conditions: protein: recombinant; tags: N-terminal GST; dsDNA, one strand shown
# T10 sequence: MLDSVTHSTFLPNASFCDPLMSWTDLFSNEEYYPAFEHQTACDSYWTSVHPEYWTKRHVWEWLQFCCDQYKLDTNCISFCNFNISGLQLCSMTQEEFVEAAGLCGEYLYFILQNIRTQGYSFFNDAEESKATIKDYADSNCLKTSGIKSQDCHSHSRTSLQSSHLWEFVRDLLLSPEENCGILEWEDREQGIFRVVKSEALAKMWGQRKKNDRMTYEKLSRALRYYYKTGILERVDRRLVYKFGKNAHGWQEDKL
# Procedure, shortened: as §1
# ETV3 = target: T11, ETV3 (Homo sapiens, UniProt P41162-2 1-143); conditions: protein: recombinant; tags: N-terminal GST; dsDNA, one strand shown
# T11 sequence: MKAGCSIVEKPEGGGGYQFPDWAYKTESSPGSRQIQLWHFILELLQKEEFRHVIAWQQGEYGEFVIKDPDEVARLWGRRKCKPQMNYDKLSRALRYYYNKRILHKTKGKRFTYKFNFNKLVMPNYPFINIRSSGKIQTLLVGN
# Procedure, shortened: as §1
# ETV6 = ETV6 (Homo sapiens, UniProt P41212 1-452); conditions: protein: recombinant; tags: N-terminal GST; dsDNA, one strand shown
# Procedure, shortened: as §1
# Sequence of ETV5 (P41161 whole entry): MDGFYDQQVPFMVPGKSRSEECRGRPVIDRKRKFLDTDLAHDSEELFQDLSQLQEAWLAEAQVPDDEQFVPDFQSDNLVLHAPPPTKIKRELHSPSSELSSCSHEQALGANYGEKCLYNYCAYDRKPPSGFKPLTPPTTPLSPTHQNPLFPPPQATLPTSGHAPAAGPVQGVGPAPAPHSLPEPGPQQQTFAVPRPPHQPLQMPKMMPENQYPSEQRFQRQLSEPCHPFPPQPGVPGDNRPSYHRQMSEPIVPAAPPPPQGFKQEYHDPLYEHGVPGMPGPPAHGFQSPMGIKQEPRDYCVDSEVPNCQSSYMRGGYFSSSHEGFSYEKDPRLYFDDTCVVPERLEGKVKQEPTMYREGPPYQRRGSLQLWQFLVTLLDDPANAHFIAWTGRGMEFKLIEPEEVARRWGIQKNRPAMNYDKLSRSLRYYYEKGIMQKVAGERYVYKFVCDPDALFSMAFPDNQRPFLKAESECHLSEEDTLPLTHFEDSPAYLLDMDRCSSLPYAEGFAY
# Sequence of ELF4 (Q99607 whole entry): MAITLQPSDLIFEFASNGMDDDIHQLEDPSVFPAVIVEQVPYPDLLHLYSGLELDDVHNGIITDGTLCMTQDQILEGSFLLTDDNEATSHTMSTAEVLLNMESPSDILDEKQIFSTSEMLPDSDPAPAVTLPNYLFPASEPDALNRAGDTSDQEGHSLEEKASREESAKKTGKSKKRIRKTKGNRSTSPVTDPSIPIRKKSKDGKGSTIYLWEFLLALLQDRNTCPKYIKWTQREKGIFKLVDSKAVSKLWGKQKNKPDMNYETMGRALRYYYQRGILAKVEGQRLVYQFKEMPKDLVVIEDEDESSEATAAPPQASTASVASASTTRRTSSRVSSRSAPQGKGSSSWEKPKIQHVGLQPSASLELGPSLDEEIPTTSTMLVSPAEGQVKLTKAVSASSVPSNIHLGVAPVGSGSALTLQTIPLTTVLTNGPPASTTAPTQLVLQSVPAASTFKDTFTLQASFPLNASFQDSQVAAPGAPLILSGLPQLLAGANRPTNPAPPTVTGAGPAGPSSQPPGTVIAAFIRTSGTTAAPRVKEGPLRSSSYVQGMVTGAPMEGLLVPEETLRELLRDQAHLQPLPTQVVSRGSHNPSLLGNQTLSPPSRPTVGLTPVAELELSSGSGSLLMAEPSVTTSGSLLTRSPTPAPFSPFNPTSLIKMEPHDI
# Sequence of ETV1 (P50549 whole entry): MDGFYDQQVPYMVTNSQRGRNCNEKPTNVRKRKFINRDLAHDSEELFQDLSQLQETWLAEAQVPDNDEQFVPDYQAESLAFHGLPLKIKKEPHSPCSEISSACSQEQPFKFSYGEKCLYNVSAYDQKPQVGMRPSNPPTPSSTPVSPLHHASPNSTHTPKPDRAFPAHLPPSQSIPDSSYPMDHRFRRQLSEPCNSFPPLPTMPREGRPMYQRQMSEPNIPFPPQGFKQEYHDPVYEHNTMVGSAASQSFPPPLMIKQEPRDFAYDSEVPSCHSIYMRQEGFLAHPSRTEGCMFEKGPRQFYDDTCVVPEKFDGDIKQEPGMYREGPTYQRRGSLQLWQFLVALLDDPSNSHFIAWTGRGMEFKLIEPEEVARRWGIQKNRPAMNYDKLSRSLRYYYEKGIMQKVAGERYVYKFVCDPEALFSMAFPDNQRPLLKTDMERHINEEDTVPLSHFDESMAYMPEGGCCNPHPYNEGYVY
# Sequence of ETV6 (P41212 whole entry): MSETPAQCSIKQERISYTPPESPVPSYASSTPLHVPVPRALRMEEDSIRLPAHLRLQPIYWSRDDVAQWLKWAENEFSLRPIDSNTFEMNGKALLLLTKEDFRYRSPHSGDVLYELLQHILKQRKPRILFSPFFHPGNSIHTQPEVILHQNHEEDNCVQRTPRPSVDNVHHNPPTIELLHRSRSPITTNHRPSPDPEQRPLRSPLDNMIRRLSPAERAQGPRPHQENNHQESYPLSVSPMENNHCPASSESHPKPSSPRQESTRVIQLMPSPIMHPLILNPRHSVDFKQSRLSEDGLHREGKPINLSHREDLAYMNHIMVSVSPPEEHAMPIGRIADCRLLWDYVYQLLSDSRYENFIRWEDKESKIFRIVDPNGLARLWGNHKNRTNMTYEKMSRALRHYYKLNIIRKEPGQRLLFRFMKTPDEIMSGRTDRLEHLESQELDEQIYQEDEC
# Sequence of HSF1 (Q00613 whole entry): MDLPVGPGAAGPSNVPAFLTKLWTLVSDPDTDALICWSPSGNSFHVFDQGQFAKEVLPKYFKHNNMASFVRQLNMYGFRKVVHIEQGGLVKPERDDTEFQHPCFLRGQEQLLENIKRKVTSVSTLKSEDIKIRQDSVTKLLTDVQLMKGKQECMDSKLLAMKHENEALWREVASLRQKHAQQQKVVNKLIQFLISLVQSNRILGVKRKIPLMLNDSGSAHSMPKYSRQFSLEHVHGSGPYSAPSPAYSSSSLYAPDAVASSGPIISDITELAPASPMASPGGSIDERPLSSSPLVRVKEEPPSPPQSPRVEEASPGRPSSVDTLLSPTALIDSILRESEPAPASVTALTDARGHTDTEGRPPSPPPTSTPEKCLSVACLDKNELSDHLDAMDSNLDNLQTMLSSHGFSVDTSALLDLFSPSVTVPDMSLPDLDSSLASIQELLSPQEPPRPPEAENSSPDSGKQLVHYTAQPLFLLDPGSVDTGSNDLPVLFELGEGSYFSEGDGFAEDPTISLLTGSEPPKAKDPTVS
# Sequence of CRX (O43186 whole entry): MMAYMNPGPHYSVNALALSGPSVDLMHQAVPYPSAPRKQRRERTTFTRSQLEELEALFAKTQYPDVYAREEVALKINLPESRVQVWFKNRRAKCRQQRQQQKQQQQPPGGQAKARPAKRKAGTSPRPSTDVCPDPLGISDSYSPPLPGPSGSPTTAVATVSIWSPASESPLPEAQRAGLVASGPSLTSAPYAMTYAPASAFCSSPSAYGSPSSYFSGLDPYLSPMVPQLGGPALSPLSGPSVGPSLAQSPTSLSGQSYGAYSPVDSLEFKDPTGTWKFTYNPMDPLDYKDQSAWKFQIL
sequence,measurement,setting,value
GTTTAC,binding signal,FEV,"1.11 fold enrichment (6-mer frequency, TF over GST control)"
same,binding signal,ETV5,"1.1 fold enrichment (6-mer frequency, TF over GST control)"
same,binding signal,HSF1,"1 fold enrichment (6-mer frequency, TF over GST control)"
same,binding signal,ELF4,"1.12 fold enrichment (6-mer frequency, TF over GST control)"
same,binding signal,ELK4,"1.32 fold enrichment (6-mer frequency, TF over GST control)"
same,binding signal,ETV2,"1.11 fold enrichment (6-mer frequency, TF over GST control)"
same,binding signal,ELF3,"1.28 fold enrichment (6-mer frequency, TF over GST control)"
same,binding signal,CRX,"1.01 fold enrichment (6-mer frequency, TF over GST control)"
same,binding signal,ETV1,"1.17 fold enrichment (6-mer frequency, TF over GST control)"
same,binding signal,ERF,"1.12 fold enrichment (6-mer frequency, TF over GST control)"
same,binding signal,ETV3L,"1.12 fold enrichment (6-mer frequency, TF over GST control)"
same,binding signal,ETS2,"1.13 fold enrichment (6-mer frequency, TF over GST control)"
same,binding signal,SPDEF,"1.12 fold enrichment (6-mer frequency, TF over GST control)"
same,binding signal,ETV7,"1.22 fold enrichment (6-mer frequency, TF over GST control)"
same,binding signal,ELF5,"1.13 fold enrichment (6-mer frequency, TF over GST control)"
same,binding signal,ETV3,"1.07 fold enrichment (6-mer frequency, TF over GST control)"
same,binding signal,ETV6,"1.19 fold enrichment (6-mer frequency, TF over GST control)"
